Data as given in the OligoGym collection.
Further: reference of the scale not given here.

The sequences below were run against CHRNA1 (assay: pooled miR-30 sensor sort-seq; sequence = guide strand). Details: shRNA.
TTTTTTAGTGATTAGTTTCATT was tested, and the sensor-assay potency score (higher = more potent) was -0.783. TAGAACATCAGCAACTCCCTAG was tested, and the sensor-assay potency score (higher = more potent) was 0.223. TAGCTTTGCCACCAGACGGGTC showed a sensor-assay potency score (higher = more potent) of -1.08.

These sequences were tested against CHRNE in the same assay as above. Details: shRNA.
For TCGATCTTGTTGATGGTCTTGC, the sensor-assay potency score (higher = more potent) was 0.161. TCAAACACGAGCTCGCTCCGTG gave a sensor-assay potency score (higher = more potent) of -0.0514. In the case of TTTTTCAAAATCAATTTCCTAC, the sensor-assay potency score (higher = more potent) is reported as -0.288. In the case of TATACCCCCAAAGTCGTCCTTG, the sensor-assay potency score (higher = more potent) is reported as -0.579. For ATAGTTGTTGAAGAGATGGTGA, the sensor-assay potency score (higher = more potent) was 0.0987. ATCTTGTTGATGGTCTTGCCGT gave a sensor-assay potency score (higher = more potent) of -1.25.
